Laboratory results taken from PubChem BioAssay (Tox21).
Records with an inconclusive call do not appear. Active and inactive are the calls of the source. Unless noted, calls come from the whole dose curve.

What was measured:
[1] = molecular target: Gonadotropin-releasing hormone receptor (Homo sapiens) (UniProt P30968); experiment: Human gonadotropin-releasing hormone receptor (GnRHR) small molecule agonists, calcium flux assay in GnRHR-HEK293 cells (AID 1920063); note: nearly all actives have a fitted effect of over 35% in size
Chain of Gonadotropin-releasing hormone receptor (Homo sapiens) (P30968 whole entry, looked up): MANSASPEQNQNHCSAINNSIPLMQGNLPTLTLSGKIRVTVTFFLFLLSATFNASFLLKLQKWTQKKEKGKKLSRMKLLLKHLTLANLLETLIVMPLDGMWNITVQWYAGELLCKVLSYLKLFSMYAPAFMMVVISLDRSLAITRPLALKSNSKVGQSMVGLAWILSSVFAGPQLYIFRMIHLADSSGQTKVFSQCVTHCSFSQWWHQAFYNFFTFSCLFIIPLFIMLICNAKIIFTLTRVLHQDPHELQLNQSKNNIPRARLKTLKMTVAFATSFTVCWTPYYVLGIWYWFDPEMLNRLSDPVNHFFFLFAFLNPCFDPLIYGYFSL
Procedure, shortened: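 Intracellular calcium rise is the read-out: engineered human GnRHR HEK293 cells, dye-loaded, are exposed to DMSO-dissolved compounds and fluorescence at Ex/Em 480/540 is tracked for 3 min.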

[2] = molecular target: KiSS-1 receptor (Homo sapiens) (UniProt Q969F8); experiment: Human kisspeptin (KISS1R) small molecule agonists, calcium flux assay in KISS1R-HEK293 cells (AID 1920064; active = well fitted activation curve with a large enough effect in the repeat runs)
Chain of KiSS-1 receptor (Homo sapiens) (Q969F8 whole entry, looked up): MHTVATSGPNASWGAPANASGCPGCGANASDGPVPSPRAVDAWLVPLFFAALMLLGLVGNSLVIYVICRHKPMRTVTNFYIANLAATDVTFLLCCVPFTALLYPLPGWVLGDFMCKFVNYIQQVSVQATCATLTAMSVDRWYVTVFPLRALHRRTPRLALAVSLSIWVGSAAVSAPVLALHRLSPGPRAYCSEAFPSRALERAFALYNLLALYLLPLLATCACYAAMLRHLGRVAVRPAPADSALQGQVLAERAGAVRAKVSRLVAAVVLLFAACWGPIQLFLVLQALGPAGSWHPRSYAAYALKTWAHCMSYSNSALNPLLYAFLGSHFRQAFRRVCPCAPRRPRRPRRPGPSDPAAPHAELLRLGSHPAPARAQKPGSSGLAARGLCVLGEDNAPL
Procedure, shortened: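 Concentration-response testing used 15 concentrations in triplicate on human KISS1R-expressing HEK293 cells. Calcium-dependent fluorescence (Ex/Em 480/540) was followed kinetically for 3 min after compound transfer.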

[3] = G protein-coupled receptor (GPCR) small molecule agonists, calcium flux assay: HEK293 wild type cell line counter screen (AID 1920065)
Procedure, shortened: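 Fluorescence intensity signals activation. After overnight (18 h) culture and a 1 h calcium dye load at 37 C, compounds are added by pin tool and the plate read at 480/540 nm for 3 min in 1 s steps.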

[4] = p53 small molecule agonists, cell-based qHTS assay with human liver microsomes (AID 1963577);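 note: p53 response element beta-lactamase reporter cells with liver microsomes plus NADPH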
Procedure, shortened: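 HLM-supplemented p53RE-bla reporter assay: 16 h compound exposure at 37 C, microsomes and NADPH each 0.5 mg/mL final, read by fluorescence intensity.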

[5] = p53 small molecule agonists, cell-based qHTS assay with rat liver microsomes (AID 1963578)
Procedure, shortened: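 Quantitative HTS of the Tox21 10K library: p53RE-bla cells, rat liver microsomes plus NADPH at 0.5 mg/mL final each, 16 h at 37 C, beta-lactamase fluorescence detection.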

[6] = p53 small molecule agonists, cell-based qHTS assay with human liver microsomes: qHTS cell viability counter screen (AID 1963579); note: nearly all actives have a fitted effect of over 45% in size
Procedure, shortened: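 Viability of p53RE-bla cells is measured as CellTiter-Glo luminescence following a 16 h, 37 C incubation with compound, liver microsomes from human donors and NADPH.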

[7] = p53 small molecule agonists, cell-based qHTS assay with rat liver microsomes: qHTS cell viability counter screen (AID 1963580); note: nearly all actives have a fitted effect of over 45% in size
Procedure, shortened: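 Luminescent ATP readout (CellTiter-Glo, 30 min at room temperature) reports viability of p53RE-bla HCT-116 cells after 16 h at 37 C with test compounds under metabolic activation by rat liver microsomes and NADPH at 0.5 mg/mL final each.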

[8] = p53 small molecule agonists, cell-based qHTS assay: qHTS cell viability counter screen (AID 1963581); note: nearly all actives have a fitted effect of over 45% in size
Procedure, shortened: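 Luminescence from CellTiter-Glo, reflecting ATP content, serves as the cytotoxicity measure; it is taken after the 2 h reporter substrate step in HCT-116 p53RE-bla cells dosed for 16 h at 37 C.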

[9] = molecular target: 5-hydroxytryptamine receptor 2A (Homo sapiens) (UniProt P28223); experiment: 5-hydroxytryptamine receptor 2A (HTR2A) small molecule agonists, cell-based qHTS assay (AID 1963587); note: nearly all actives have a fitted effect of over 30% in size
Chain of 5-hydroxytryptamine receptor 2A (Homo sapiens) (P28223 whole entry, looked up): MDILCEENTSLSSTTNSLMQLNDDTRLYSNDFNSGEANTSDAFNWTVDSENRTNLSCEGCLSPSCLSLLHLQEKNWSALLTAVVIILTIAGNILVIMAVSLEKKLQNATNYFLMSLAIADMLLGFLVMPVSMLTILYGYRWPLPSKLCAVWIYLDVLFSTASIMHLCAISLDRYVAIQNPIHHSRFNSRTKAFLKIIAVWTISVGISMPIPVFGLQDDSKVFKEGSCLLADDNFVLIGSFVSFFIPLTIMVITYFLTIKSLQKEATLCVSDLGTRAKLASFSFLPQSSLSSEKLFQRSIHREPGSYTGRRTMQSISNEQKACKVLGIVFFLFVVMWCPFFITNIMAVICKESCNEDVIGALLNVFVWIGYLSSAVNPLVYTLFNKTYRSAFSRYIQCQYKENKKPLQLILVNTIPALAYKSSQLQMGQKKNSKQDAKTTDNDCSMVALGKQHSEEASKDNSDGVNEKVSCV
Procedure, shortened: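 HTR2A-CHO cells, plated 18 h at 37 C/5% CO2, dye-loaded 1 h at 37 C; compounds in DMSO added by pin tool (agonist mode). Intracellular calcium flux read as kinetic fluorescence on FDSS over 2 min at 1 s intervals.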

[10] = molecular target: Muscarinic acetylcholine receptor M1 (Homo sapiens) (UniProt P11229); experiment: Cholinergic receptor muscarinic 1 (CHRM1) small molecule antagonists, cell-based qHTS assay (AID 1963588); note: nearly all actives have a fitted effect of over 40% in size
Chain of Muscarinic acetylcholine receptor M1 (Homo sapiens) (P11229 whole entry, looked up): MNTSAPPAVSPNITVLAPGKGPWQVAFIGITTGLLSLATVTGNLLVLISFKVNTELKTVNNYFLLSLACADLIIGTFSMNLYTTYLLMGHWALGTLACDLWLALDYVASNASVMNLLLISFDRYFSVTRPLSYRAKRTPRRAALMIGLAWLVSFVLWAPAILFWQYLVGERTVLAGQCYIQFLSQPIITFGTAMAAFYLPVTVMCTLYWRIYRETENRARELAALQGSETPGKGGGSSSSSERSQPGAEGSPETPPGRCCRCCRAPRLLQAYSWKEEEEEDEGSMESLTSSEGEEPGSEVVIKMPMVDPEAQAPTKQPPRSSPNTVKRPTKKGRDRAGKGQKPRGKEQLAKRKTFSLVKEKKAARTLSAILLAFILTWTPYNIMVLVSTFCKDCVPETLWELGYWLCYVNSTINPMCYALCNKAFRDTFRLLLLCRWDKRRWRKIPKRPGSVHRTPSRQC
Procedure, shortened: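 Compounds were tested at 15 concentrations in three independent runs. Dye-loaded CHRM1-CHO cells were exposed 5 min at room temperature before stimulation by acetylcholine added at 50nM. Intracellular calcium was read kinetically on FDSS for 3 min.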

[11] = molecular target: Muscarinic acetylcholine receptor M1 (Homo sapiens) (UniProt P11229); experiment: Cholinergic receptor muscarinic 1 (CHRM1) small molecule agonists, cell-based qHTS assay (AID 1963589); note: nearly all actives have a fitted effect of over 35% in size
Procedure, shortened: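 Fluorescent calcium dye reports M1 activation in stably transfected CHO cells. Compounds, 15 concentrations, added after 1 h dye loading at 37 C; kinetic reading at 1 sec intervals.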

[12] = cAMP Responsive Elements (CRE) small molecule agonists, cell-based qHTS assay (AID 1963590)
Procedure, shortened: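 Compound exposure lasted 3 h at 37 C/5% CO2 in CRE-bla HEK 293T cells grown in assay medium with 10% dialyzed FBS and 25 mM HEPES. Reporter signal came from LiveBLAzer B/G FRET substrate, 2 h, room temperature.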

[13] = cAMP Responsive Elements (CRE) small molecule antagonists, cell-based qHTS assay (AID 1963591; active = well fitted inhibition curve with a large enough effect in the signal ratio in the repeat runs, not every such curve was filed as active; the % refers to the signal ratio)
Procedure, shortened: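 Stimulation used NKH477 at a final 0.25 uM for 3 h in compound-treated CRE-bla HEK293T cells, seeded 18 h beforehand. Reporter activity was measured with LiveBLAzer B/G FRET substrate after 2 h at room temperature.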

[14] = molecular target: Beta-2 adrenergic receptor (Homo sapiens) (UniProt P07550); experiment: Adrenergic beta2 receptor (ADRB2) small molecule antagonists, cell-based qHTS assay (AID 1963592); note: series mostly up to about 92 µM; nearly all actives have a fitted effect of over 50% in size
Chain of Beta-2 adrenergic receptor (Homo sapiens) (P07550 whole entry, looked up): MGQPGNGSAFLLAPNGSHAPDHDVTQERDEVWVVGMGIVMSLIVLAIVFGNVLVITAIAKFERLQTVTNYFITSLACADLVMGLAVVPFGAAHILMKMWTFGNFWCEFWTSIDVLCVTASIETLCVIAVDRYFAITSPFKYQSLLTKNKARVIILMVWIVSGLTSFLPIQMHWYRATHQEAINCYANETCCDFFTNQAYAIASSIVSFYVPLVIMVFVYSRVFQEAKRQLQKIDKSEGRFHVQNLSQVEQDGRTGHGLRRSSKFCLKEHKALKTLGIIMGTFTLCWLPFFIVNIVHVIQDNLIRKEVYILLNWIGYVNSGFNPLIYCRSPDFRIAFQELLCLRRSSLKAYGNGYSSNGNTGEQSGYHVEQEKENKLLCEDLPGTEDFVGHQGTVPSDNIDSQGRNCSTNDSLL
Procedure, shortened: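 Assay format: CHO-ADRB2 cells, 18-20hr seeding at 37C/5% CO2, then compound plus 1nM isoproterenol agonist mix for 0.5hr RT. Homogeneous time-resolved fluorescence cAMP detection after 1hr, expressed as 665/615 nm ratio.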

[15] = molecular target: Beta-2 adrenergic receptor (Homo sapiens) (UniProt P07550); experiment: Adrenergic beta2 receptor (ADRB2) small molecule agonists, cell-based qHTS assay (AID 1963593);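 note: CHO cells stably overexpressing human ADRB2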
Procedure, shortened: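 CHO cells stably over-expressing ADRB2 were plated overnight at 37C, then dosed with compounds plus a stimulation mix containing 100uM IBMX and 25uM Ro-20-1724 for 0.5hr at room temperature. cAMP was measured by HTRF competition, 1hr.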

[16] = molecular target: D(2) dopamine receptor (Homo sapiens) (UniProt P14416); experiment: Dopamine D2 receptor (DRD2) small molecule antagonists, cell-based qHTS assay (AID 1963595; active = well fitted inhibition curve with a large enough effect in the signal ratio in the repeat runs, with a control signal flat; the % refers to the signal ratio)
Chain of D(2) dopamine receptor (Homo sapiens) (P14416 whole entry, looked up): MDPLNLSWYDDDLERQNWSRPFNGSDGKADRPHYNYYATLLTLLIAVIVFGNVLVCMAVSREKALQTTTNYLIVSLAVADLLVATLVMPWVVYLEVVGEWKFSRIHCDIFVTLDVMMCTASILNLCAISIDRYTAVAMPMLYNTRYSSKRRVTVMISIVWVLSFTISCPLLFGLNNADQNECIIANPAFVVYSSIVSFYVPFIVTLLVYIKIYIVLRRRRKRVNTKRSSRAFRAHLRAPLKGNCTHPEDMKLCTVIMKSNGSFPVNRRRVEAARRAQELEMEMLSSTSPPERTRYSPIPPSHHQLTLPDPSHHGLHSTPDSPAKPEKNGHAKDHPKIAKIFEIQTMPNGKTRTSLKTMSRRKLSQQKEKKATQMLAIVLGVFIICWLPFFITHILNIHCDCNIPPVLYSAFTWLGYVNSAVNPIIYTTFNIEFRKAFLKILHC
Procedure, shortened: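 Readout: HTRF cAMP, cAMP-d2 competing with cellular cAMP for anti-cAMP cryptate, read after 1 h. Cells: DRD2-HEK293. Conditions: 0.1 mM Ro20-1724, 12 nM quinpirole, 200 nM NKH477, 30 min RT.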

[17] = p53 small molecule agonists, cell-based qHTS assay (AID 1963582; active = well fitted activation curve with a large enough effect in the signal ratio in the repeat runs, not every such curve was filed as active; the % refers to the signal ratio)
Procedure, shortened: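 After plating, p53RE-bla cells sat 5 h in the incubator; compounds or DMSO vehicle were pinned in; a 16 h incubation at 37 C followed; FRET substrate was added and, 2 h later at RT, fluorescence was measured.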

[18] = molecular target: 5-hydroxytryptamine receptor 2A (Homo sapiens) (UniProt P28223); experiment: 5-hydroxytryptamine receptor 2A (HTR2A) small molecule antagonists, cell-based qHTS assay (AID 1963586); note: nearly all actives have a fitted effect of over 45% in size
Procedure, shortened: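 CHO cells stably expressing human HTR2A were plated for 18 h at 37 C, then loaded with calcium dye for 1 h. Compounds were preincubated 5 min at room temperature before DOI (4 nM solution) was added. Kinetic fluorescence was read for 3 min.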

[19] = molecular target: D(2) dopamine receptor (Homo sapiens) (UniProt P14416); experiment: Dopamine D2 receptor (DRD2) small molecule agonists, cell-based qHTS assay (AID 1963594); note: nearly all actives have a fitted effect of over 35% in size
Procedure, shortened: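 HEK293 cells stably expressing DRD2 were cultured 24 h at 37 C, then given Ro20-1724 (0.1 mM final) and compounds for 10 min at room temperature. NKH477 (200nM) was then added for 30 min. cAMP was read by HTRF.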

[20] = Nuclear factor erythroid 2-related factor 2/antioxidant responsive element (Nrf2/ARE) small molecule agonists: luciferase reporter gene qHTS assay in human keratinocytes (AID 1919969); note: nearly all actives have a fitted effect of over 35% in size
% is set by controls: 0 for no effect and ±100 for the full control effect.

Cc1cccc(CN2CCN(C(c3ccccc3)c3ccc(Cl)cc3)CC2)c1 (centres undefined)
inactive: Potency [1] | outcome [2] | outcome [3] | Potency [4] | Potency [5] | Potency [6] | Potency [7] | Potency [8] | Potency [9] | Potency [10] | Potency [11] | Potency [12] | Potency [13] | Potency [14] | Potency [15] | Potency [16]

CCNC(=O)NCCCOc1cccc(CN2CCCCC2)c1
inactive: Potency [1] | outcome [2] | outcome [3] | Potency [4] | Potency [5] | Potency [6] | Potency [7] | Potency [17] | Potency [18] | Potency [9] | Potency [10] | Potency [11] | Potency [12] | Potency [13] | Potency [14] | Potency [15] | Potency [19] | Potency [16]

Nc1ccc(S(=O)(=O)Nc2ccnn2-c2ccccc2)cc1
inactive: activity change [1] -0.562% [at 11.8 µM, hits give high values] | activation [2] 15% [at 15.8 µM] | activation [3] 0.406% [at 11.8 µM] | activation [4] 4.03% [at 13.5 µM] | activation [5] 0.115% [at 13.6 µM] | activity change, negative = cytotoxicity [6] 1.97% [at 13.5 µM] | activity change, negative = cytotoxicity [7] -1.12% [at 13.5 µM] | activation [17] 1.07% [at 13.5 µM] | activation [12] -0.057% [at 19 µM] | activity change, negative = inhibition [13] 0.401% [at 18.9 µM] | activity change, negative = inhibition [14] 0.77% [at 19 µM] | Potency [15] | activation [19] -21.6% [at 19 µM] | activity change, negative = inhibition [16] 1.2% [at 18.9 µM]

C=CC1CO1 (centres undefined)
inactive: Potency [1] | outcome [2] | outcome [3] | Potency [4] | Potency [6] | Potency [7] | Potency [8] | Potency [17] | Potency [18] | Potency [9] | Potency [10] | Potency [11] | Potency [12] | Potency [13] | Potency [14] | Potency [19] | Potency [16]

CC(C(=O)O)c1ccc(CC2CCCC2=O)cc1 (centres undefined)
inactive: Potency [1] | outcome [2] | outcome [3] | Potency [4] | Potency [5] | Potency [7] | Potency [8] | Potency [12] | Potency [13] | Potency [14] | Potency [19] | Potency [16]

CNC(=O)c1c(I)c(NC(=O)CCCCC(=O)Nc2c(I)c(C(=O)O)c(I)c(C(=O)NC)c2I)c(I)c(C(=O)O)c1I
inactive: Potency [20] | Potency [1] | outcome [2] | outcome [3] | Potency [4] | Potency [5] | Potency [6] | Potency [7] | Potency [8] | Potency [17] | Potency [9] | Potency [10] | Potency [11] | Potency [12] | Potency [13] | Potency [14] | Potency [15] | Potency [19] | Potency [16]

CC(C)COC(=O)c1ccccc1
inactive: Potency [20] | Potency [1] | outcome [2] | outcome [3] | Potency [4] | Potency [5] | Potency [6] | Potency [7] | Potency [8] | Potency [17] | Potency [18] | Potency [9] | Potency [10] | Potency [11] | Potency [12] | Potency [13] | Potency [15] | Potency [19]
